For assay [1], the target named is Lysosomal acid glucosylceramidase (Homo sapiens) (UniProt P04062). In words: Glucocerebrosidase-p2 (AID 348; in the data active means potency below about 10 µM; further: potency means the concentration at half of the fitted maximal effect). The settings on record: purified GBA, blue fluorogenic substrate, 40 min. The essentials:
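Normal human glucocerebrosidase (0.2 nM) with blue fluorogenic substrate (80 uM final) in citrate/phosphate pH 5.9 with 10mM sodium taurocholate, 0.01% tween-20; 40 min RT, NaOH/glycine stop; fluorescence Ex 365/Em 440; AC50 from a titration from 0.6 nM upwards.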

Assay [2] is described as follows: AP1 Signaling Pathway (AID 357).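 Further: ME-180 reporter cells stimulated with EGF at its EC50 level; on the % scale 0 is the no-effect control and ±100 the full control effect.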 The settings on record: ME-180 AP-1-bla reporter, EGF-induced, beta-lactamase ratio, 5 h; at 7.69 µM (top of the series) unless noted. The essentials:
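Titration-series screen for positive or negative modulators of EC50 EGF-induced signaling in ME-180 cells carrying an AP-1-driven beta-lactamase reporter. After 5 hours at 37 degrees Celsius, CCF4 460nm/530nm emission ratio gave %Activity; AC50 values derived.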

Assay [3] can be described thus: NFAT Signaling Pathway (AID 444).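 Further: carbachol stimulus at about its EC50 of 1 µM final; on the % scale 0 is the no-effect control and ±100 the full control effect.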 The note with it: Jurkat NFAT-bla M1, carbachol, beta-lactamase ratio, 5 h; at 7.69 µM (top of the series) unless noted. The essentials:
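Read-out: CCF4 FRET ratio (460 nm/530 nm) after 1 h RT dye loading, used for %activity and AC50 from titration series. Cells: Jurkat NFAT-β-lactamase/M1 line, treated with compound plus 1 uM carbachol for 5 h, 37 °C.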

Assay [4] in a line: Stat Signaling Pathway (AID 446).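 Further: ME-180 cervical cancer cells given 40 pM IL-6 alongside compound; SIE-controlled beta-lactamase reporter measured as 460/530 nm FRET emission ratio; on the % scale 0 is the no-effect control and ±100 the full control effect.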 The settings on record: ME-180 (cervical carcinoma) SIE beta-lactamase reporter, IL-6 stimulated, 5 h; at 7.69 µM (top of the series) unless noted. The essentials: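 Compound effects on IL-6-induced STAT reporter activity were measured in ME-180 cells. After overnight culture, cells were co-treated with 40 pM IL-6 for 5 hrs before beta-lactamase substrate loading at room temperature.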

In assay [5] the target is Glucocorticoid receptor (Homo sapiens) (UniProt P04150). In words: GR-GFP Redistribution (AID 450;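 active means compounds whose dose series gives a full or clear partial fitted curve of increased nuclear translocation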; further: potency means the concentration at half of the fitted maximal effect). The settings on record: U2OS GR-GFP nuclear translocation, laser cytometry, 2 h.
For assay [6] the target is unchanged. Briefly: GR-EFC Redistribution (AID 451; calls by dose curve; further: potency means the concentration at half of the fitted maximal effect). The settings on record: CHO-K1 GR-EFC translocation, beta-gal luminescence, 2 h. The essentials: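 Translocation of GR-ED fusion to nuclear EA restores b-gal, read by luminescence after 1 h room-temperature detection. Engineered CHO-K1 biosensor cells, 1,000/well, exposed 2 h at 37 C to titrations up to 46 uM final.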

Assay [7] has as its target Mitogen-activated protein kinase 10 (Mus musculus) (UniProt Q61831). Briefly: JNK3 AlphaScreen Assay (AID 530).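 Further: kinase came from lysate of stimulated human HepG2 cells; signal reports phosphorylation of biotinylated GST-cJun 1-79 at Ser73 with 10 µM ATP; on the % scale 0 is the no-effect control and ±100 the full control effect.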 The settings on record: JNK3 lysate, c-Jun phosphorylation; series mostly up to 57.1 µM. A digest of the protocol:
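qHTS titrations with 15 min compound pre-incubation before adding ATP (10 uM final). Read-out: AlphaScreen of Ser73-phosphorylated biotin-GST-cJun using HepG2 lysate JNK3 activated by IL-1β and TNFα.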
A general note: Bead proximity is the source of the signal in Alpha formats.

For assay [8], the target named is 3',5'-cyclic-AMP phosphodiesterase 4B (Homo sapiens) (UniProt Q07343). In words: qHTS Assay for Inhibitors of PDE-IV (AID 607; active means well fitted activation curve with a large enough effect in the main read-out, with a control signal flat, not every such curve was filed as active; further: % of control where 0% means no effect). The note with it: HEK293 ACTOne CNG channel cells, membrane potential fluorescence; series mostly up to 22.9 µM. A digest of the protocol: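 ACTOne HEK293 cells carry a modified cAMP-gated CNG channel and express endogenous PDE4; plated 1000 cells/well, compounds up to 22.9 uM final. Membrane-potential dye fluorescence (ex 535/em 590) was read; parental cells received 10 uM forskolin + 100 uM RO 20-1724.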

The target of assay [9] is Cytochrome P450 1A2 (Homo sapiens) (UniProt P05177). Briefly: p450-cyp1a2 (AID 410; calls by dose curve; further: potency means the concentration at half of the fitted maximal effect;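 on activity change, negative = inhibition: -100% = full effect of reference inhibitor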). The note with it: recombinant CYP1A2, luciferin-ME demethylation, luminescence; series mostly up to 11.4 µM. A digest of the protocol:
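O-Demethylation of luciferin 6' methyl ether by human CYP1A2 is monitored as luciferase luminescence. Substrate sits at Km (100uM); enzyme is 20nM. Values are scaled to 57 uM furafylline as maximal inhibition.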

In assay [10] the target is Cytochrome P450 2D6 (Homo sapiens) (UniProt P10635). In words: qHTS Assay for Inhibitors and Substrates of Cytochrome P450 2D6 (AID 891; active means well fitted inhibition curve with a large enough effect; further: potency means the concentration at half of the fitted maximal effect; nearly all actives have a fitted effect of over 60% in size). The note with it: recombinant CYP2D6, luciferin-ME EGE luminescence; series mostly up to 11.4 µM. The essentials:
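Luminescent read-out of luciferin formed by 5 nM human CYP2D6 demethylating 30 uM Luciferin-ME EGE (Km level) over 60 min at room temperature after NADPH regeneration addition. Data normalized to full inhibition by 1.43 uM quinidine.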

The target in assay [11] is Cytochrome P450 2C19 (Homo sapiens) (UniProt P33261). In words: qHTS Assay for Inhibitors and Substrates of Cytochrome P450 2C19 (AID 899; active means well fitted inhibition curve with a large enough effect; further: nearly all actives have a fitted effect of over 60% in size; further: potency means the concentration at half of the fitted maximal effect). The note with it: recombinant CYP2C19, luciferin-H EGE luminescence; series mostly up to 11.4 µM. A digest of the protocol:
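Reactions contain 5nM enzyme, 10uM Luciferin-H EGE (KM) and 50mM KPO4; compound preincubates 10 min at 37C, NADPH regeneration starts turnover for 60 min. Luminescence after detection reagent gives activity.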
On the technique in general: In qHTS, concentration-response curves come from the screen itself.

Unmarked numbers belong to inactive results. Records with an inconclusive call do not appear. Activity calls are given as the source filed them. Unless noted, the call rests on the fitted dose curve; in most records, active means well fitted curve in either direction with a large enough effect (not every such curve was filed as active); inconclusive means small, poorly fitted or top-dose-only effect, or another doubt; inactive means flat fitted curve, though single readings scatter.

Chain of Cytochrome P450 1A2 (Homo sapiens) (P05177 whole entry, looked up): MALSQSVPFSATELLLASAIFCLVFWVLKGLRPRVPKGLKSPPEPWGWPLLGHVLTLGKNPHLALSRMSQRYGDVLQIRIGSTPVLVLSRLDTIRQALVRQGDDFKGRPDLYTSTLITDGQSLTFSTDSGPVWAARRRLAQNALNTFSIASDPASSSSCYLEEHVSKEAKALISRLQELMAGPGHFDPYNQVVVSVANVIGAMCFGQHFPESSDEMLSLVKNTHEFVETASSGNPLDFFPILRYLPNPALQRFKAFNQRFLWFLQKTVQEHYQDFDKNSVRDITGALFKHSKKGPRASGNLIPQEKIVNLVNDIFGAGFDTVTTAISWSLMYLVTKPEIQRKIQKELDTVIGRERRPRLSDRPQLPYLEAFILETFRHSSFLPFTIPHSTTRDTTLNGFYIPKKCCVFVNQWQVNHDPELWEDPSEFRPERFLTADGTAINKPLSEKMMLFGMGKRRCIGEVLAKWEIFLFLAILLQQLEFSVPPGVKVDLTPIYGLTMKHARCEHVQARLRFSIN
Chain of Lysosomal acid glucosylceramidase (Homo sapiens) (P04062 whole entry, looked up): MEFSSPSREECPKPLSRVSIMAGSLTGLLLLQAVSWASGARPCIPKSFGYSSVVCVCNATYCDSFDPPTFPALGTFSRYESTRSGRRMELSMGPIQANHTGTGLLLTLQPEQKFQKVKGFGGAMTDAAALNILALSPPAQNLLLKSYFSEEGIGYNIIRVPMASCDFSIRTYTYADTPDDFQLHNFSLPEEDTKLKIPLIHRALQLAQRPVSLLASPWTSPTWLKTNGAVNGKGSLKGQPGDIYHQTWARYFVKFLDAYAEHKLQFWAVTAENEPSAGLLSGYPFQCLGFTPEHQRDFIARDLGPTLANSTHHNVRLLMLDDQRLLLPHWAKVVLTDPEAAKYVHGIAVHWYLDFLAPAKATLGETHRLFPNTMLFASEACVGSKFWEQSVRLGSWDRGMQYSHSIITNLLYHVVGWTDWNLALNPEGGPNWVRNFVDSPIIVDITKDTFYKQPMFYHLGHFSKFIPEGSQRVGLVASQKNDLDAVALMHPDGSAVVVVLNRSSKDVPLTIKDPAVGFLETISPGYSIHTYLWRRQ
Chain of 3',5'-cyclic-AMP phosphodiesterase 4B (Homo sapiens) (Q07343 whole entry, looked up): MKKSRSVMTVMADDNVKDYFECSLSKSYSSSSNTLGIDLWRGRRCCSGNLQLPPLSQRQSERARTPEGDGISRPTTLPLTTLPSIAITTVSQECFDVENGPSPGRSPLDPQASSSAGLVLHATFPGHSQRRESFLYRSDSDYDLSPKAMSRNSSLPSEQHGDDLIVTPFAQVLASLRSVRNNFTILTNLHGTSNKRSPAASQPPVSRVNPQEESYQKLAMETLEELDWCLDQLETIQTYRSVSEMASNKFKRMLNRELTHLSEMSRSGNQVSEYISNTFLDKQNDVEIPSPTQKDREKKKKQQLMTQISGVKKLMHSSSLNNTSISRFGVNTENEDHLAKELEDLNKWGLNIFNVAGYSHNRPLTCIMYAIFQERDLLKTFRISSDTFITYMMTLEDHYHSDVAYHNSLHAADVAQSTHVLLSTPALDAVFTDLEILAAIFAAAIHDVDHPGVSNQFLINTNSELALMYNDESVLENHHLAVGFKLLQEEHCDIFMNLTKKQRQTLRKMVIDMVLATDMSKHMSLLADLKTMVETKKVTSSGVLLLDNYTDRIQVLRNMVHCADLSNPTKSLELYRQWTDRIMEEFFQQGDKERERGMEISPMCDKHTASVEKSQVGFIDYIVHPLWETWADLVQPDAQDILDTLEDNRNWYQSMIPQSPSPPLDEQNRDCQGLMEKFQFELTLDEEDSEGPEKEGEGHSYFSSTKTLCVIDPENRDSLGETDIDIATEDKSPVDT
Chain of Glucocorticoid receptor (Homo sapiens) (P04150 whole entry, looked up, the tested form may be a part): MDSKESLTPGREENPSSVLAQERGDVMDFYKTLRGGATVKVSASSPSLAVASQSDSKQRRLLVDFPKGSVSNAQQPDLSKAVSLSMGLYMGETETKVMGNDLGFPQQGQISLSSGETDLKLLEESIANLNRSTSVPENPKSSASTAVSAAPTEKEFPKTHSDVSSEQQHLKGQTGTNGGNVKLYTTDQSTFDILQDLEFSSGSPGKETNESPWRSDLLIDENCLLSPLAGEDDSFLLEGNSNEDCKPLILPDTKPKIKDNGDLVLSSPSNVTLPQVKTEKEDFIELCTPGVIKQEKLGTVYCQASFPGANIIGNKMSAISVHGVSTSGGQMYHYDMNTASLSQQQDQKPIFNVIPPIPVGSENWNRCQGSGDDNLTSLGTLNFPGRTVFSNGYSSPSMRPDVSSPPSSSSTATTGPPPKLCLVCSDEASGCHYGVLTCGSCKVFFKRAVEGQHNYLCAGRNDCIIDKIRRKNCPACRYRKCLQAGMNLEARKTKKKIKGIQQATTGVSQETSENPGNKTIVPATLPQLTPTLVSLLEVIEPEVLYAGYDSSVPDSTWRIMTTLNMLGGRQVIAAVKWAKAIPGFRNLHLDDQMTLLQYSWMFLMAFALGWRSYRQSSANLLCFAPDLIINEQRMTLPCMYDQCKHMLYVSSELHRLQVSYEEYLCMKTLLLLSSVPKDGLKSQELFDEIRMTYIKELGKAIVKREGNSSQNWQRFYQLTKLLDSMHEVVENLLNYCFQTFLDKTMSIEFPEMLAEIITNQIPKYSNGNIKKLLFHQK
Chain of Cytochrome P450 2C19 (Homo sapiens) (P33261 whole entry, looked up): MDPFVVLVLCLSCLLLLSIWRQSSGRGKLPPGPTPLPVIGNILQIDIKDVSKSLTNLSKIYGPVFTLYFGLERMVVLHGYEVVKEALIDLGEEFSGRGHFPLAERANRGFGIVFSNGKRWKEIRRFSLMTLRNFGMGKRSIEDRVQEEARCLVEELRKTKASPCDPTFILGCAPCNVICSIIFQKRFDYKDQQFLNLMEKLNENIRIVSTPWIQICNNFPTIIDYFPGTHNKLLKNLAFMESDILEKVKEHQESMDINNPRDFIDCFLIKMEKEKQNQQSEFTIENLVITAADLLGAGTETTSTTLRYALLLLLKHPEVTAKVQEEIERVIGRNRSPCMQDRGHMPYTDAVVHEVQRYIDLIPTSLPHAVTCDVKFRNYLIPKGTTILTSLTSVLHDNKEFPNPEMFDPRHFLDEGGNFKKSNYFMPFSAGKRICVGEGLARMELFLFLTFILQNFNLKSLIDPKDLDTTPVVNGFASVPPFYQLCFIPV
Chain of Cytochrome P450 2D6 (Homo sapiens) (P10635 whole entry, looked up): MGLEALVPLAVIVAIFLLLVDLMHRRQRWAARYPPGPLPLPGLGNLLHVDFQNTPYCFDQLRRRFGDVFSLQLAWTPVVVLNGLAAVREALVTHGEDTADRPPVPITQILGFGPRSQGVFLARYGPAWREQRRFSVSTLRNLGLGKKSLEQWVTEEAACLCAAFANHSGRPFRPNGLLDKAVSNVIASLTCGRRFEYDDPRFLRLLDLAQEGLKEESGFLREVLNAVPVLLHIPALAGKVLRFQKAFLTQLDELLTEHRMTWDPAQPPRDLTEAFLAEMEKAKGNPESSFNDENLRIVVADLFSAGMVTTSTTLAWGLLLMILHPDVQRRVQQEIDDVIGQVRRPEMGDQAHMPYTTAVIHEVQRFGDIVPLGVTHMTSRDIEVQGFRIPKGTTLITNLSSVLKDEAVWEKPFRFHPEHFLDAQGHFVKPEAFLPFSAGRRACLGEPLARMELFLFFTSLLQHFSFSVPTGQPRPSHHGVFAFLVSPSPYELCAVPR

In the case of `O=C(O)C[C@H]1OCC=C2CN3CC[C@]45c6ccccc6N[C@@H]4[C@H]1[C@H]2C[C@H]35`, the Potency in [1] was more than 11.4 µM; in assay [5], more than 46 µM; in assay [6], more than 9.22 µM. In addition, the activity change, negative = inhibition in assay [2] is 0.952%; in [3] it was -1.05%; in assay [7], 8.39% [at 11.4 µM]. Besides, the activity, negative = inhibition in [4] is -4.29%. In [8], the call was inactive.

Take `CC(C)[C@@H](Br)C(=O)NCC(=O)O`: the Potency in assay [1] is more than 11.4 µM; in assay [5], more than 46 µM; in [6] it was more than 9.22 µM. In addition, the activity change, negative = inhibition in assay [2] is 5.1%; in assay [3], 0.167%; in assay [7] it was 4.52% [at 11.4 µM]. For the same compound, the activity, negative = inhibition in [4] was 11.3%. Besides, the result in assay [8] was inactive.

Turning to `CC1(C)N=C(N)N=C(N)N1c1cccc(C(=O)Nc2ccc(S(=O)(=O)F)cc2)c1`, the Potency in assay [1] is more than 11.4 µM; in [5], more than 46 µM; in assay [6] it was more than 9.22 µM; in assay [10], 2 µM (active). The activity change, negative = inhibition was -0.165% in assay [2] and 7.01% [at 11.4 µM] in assay [7]. In assay [9], the Potency result was “inactive”. In addition, the activity, negative = inhibition in [4] was 9.13%. In addition, in assay [8], the compound was classed as inactive.

For `N#CS.N=C=S.N=C=S.[Cu].[NH2-].[NH2-].[NH2-].[NH2-].c1ccc2ncccc2c1`, the figures for the Potency in assay [1], in assay [5] and in assay [6] were more than 11.4 µM, more than 46 µM and more than 9.22 µM, respectively. The activity change, negative = inhibition in assay [2] was -1.15%; in assay [3] it was 0.5%; in assay [7], 0.42% [at 11.4 µM]. Moreover, the activity, negative = inhibition in assay [4] is -4.61%. Besides, in assay [8], the compound was classed as inactive.

For `FC(F)(F)c1nc2ccc(SSc3ccc4nc(C(F)(F)F)[nH]c4c3)cc2[nH]1`, the Potency was more than 11.4 µM in [1]; 0.501 µM (active) in [9]; more than 46 µM in assay [5]; more than 9.22 µM in assay [6]; 5.01 µM (active) in [11]. Besides, the values for the activity change, negative = inhibition in assay [2] and in assay [7] were -1.24% and 12.4% [at 11.4 µM], respectively. For the same compound, the activity, negative = inhibition in assay [4] was -6.22%. In assay [8], the call was inactive.

On to `COC(=O)[C@@H]1c2cc3c(c(O)c2[C@@H](O)C[C@]1(C)O)C(=O)c1c(O)cc2c(c1C3=O)O[C@H]1O[C@@]2(C)[C@@H](O)[C@H](N(C)C)[C@H]1O`, for which the Potency is more than 11.4 µM in assay [1], more than 46 µM in [5] and more than 9.22 µM in assay [6]. The activity change, negative = inhibition was -3.96% in [2], 6.8% in [3] and -5.17% [at 11.4 µM] in assay [7]. Also, the activity, negative = inhibition in assay [4] was -3.22%. Also, the compound was called inactive in [8].

For `C[C@]12CN(CC[N+](C)(C)C)C[C@]1(C)[C@@H]1CC[C@@H]2O1`, the Potency in assay [1] was 6.39 µM (active); in assay [5], more than 46 µM; in [6], more than 9.22 µM. Moreover, the activity change, negative = inhibition in assay [2] is 12.6%; in assay [3] it was 10.2%; in assay [7] it was -2.5% [at 11.4 µM]. Also, the activity, negative = inhibition in assay [4] is -6.86%. Further, in assay [8], the result was inactive.

Take `CC[C@@](O)(C(=O)O)c1cc2n(c(=O)c1CO)Cc1cc3ccccc3nc1-2`: the Potency was more than 11.4 µM in assay [1], more than 46 µM in assay [5] and more than 9.22 µM in [6]. The values for the activity change, negative = inhibition in assay [2], in [3] and in [7] were 0.967%, -9.59% and 3.55% [at 11.4 µM], respectively. For the same compound, the activity, negative = inhibition in [4] was -0.155%. Also, in assay [8], the compound was classed as inactive.

As for `O=C(O)[C@H]1C2c3ccccc3C(c3ccccc32)[C@@H]1C(=O)NCC1CC1`, the Potency in [1] was more than 11.4 µM; in [5], more than 46 µM; in assay [6], more than 9.22 µM. Moreover, the activity change, negative = inhibition is 1.37% in assay [2], -3.96% in [3] and 2.32% [at 11.4 µM] in assay [7]. In [4], the activity, negative = inhibition was 26.5%. The result in assay [8] was inactive.

For `N[C@@H](Cc1cc(Br)c(O)c(Br)c1)C(=O)O`, the Potency in assay [1] is more than 11.4 µM; in assay [5], more than 46 µM. In addition, the values for the activity change, negative = inhibition in [2] and in [7] were -11.9% and 1.55% [at 11.4 µM], respectively. In addition, the Potency result in [9] was “inactive”. The activity, negative = inhibition in [4] was 5.31%. The outcome in [8] was inactive.

Regarding `C[As+](C)(c1ccc(Br)c([N+](=O)[O-])c1)c1ccc(Br)c([N+](=O)[O-])c1.O=[N+]([O-])O`, the Potency in assay [1] is more than 11.4 µM; in assay [5], more than 46 µM; in assay [6], more than 9.22 µM. The activity change, negative = inhibition in assay [2] was 10.5%; in assay [7], -0.633% [at 11.4 µM]. In addition, the Potency result in assay [9] is “inactive”. The outcome in assay [8] was inactive.

Regarding `C[C@H](Br)C(=O)N[C@H](CO)C(=O)O`, the Potency was more than 11.4 µM in assay [1] and more than 46 µM in assay [5]. For the same compound, the activity change, negative = inhibition in [2] was -6.82%; in assay [7], 0.572% [at 11.4 µM]. In [9], the Potency result was “inactive”. For the same compound, in assay [4], the activity, negative = inhibition is -2.06%. The result in assay [8] was inactive.

Take `O=C(O)C(=O)Cc1ccc2c(c1)OCO2`: the Potency is more than 11.4 µM in assay [1], 3.98 µM (active) in assay [9], more than 46 µM in assay [5] and more than 9.22 µM in assay [6]. The activity change, negative = inhibition in assay [2] was 6.13%; in assay [7], 4.31% [at 11.4 µM]. Moreover, in [4], the activity, negative = inhibition was 3.17%. In addition, the compound was called inactive in assay [8]. Further, the Potency entry in assay [11] was “inactive”.

(Values after PubChem BioAssay (NCATS).)
